Lamin A splicing = LMNA splicing modulation | AID 1487 | Potency, µM (doses to about 46.1 µM), inactives show top-dose ratio change, negative = inhibition, most hits filed as inhibitors | HeLa LMNA splicing GFP/RFP minigene ratio, 48 h | 200,000 compounds, 0.01% hits; active means well fitted inhibition curve with a large enough effect in the signal ratio, with a control signal flat, not every such curve was filed as active; inconclusive means small, poorly fitted or top-dose-only effect, or effect the other way, or a change in a side signal; the % refers to the signal ratio; further: potency means the concentration at half of the fitted maximal effect
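S3 HeLa stable clones carrying a lamin A-EGFP splicing minigene plus DsRed2 were seeded at 600 cells/well in Opti-MEM with 2% FBS, pin-dosed and incubated 48 h at 37°C. Acumen cytometry (488 nm) gave the GFP/RFP total-intensity ratio.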
HPGD block = HPGD (human) dehydrogenase inhibition; purified HPGD, NADH fluorescence kinetic, PGE2 substrate; Potency, µM, for the others: top-dose activity change, negative = inhibition, usual class: inhibitors; P15428; 150,000 compounds, 4.3% hits; further: potency means the concentration at half of the fitted maximal effect
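NADH formation kinetics: reaction with 30 uM PGE2 and 1 mM NAD+ (final), 20 nM enzyme, Tris-HCl pH 8 with Tween 20, after 15 min compound preincubation at room temperature. Fluorescence change, last versus first of five reads.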
ALDH1A1 inh = inhibitors of human aldehyde dehydrogenase 1A1. P00352. Purified ALDH1A1, NADH fluorescence, propionaldehyde substrate. Potency, µM (titrated, usually from 75.3 µM), for the others: at the highest dose activity, negative = inhibition, actives largely listed as inhibitors. 220,000 compounds, 7.3% hits;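 further: potency means the concentration at half of the fitted maximal effect; plate controls were no enzyme wells and a reference inhibitor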
Target sequence (P00352 whole entry, looked up): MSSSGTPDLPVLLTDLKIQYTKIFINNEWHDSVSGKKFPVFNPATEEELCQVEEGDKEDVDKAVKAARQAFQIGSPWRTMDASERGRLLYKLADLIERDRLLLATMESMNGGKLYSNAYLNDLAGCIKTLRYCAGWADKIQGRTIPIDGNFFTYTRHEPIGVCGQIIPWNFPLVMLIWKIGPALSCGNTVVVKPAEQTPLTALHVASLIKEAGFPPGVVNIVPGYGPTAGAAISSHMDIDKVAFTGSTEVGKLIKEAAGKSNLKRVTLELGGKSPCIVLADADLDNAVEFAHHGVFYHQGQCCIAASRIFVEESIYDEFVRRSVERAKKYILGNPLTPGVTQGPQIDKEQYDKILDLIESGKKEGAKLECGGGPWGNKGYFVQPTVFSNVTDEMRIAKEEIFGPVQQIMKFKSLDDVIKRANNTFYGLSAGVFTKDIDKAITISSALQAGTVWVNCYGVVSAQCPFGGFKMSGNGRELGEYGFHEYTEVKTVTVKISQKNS
ALOX12 inhib = blocks human 12-lipoxygenase activity. 150,000 compounds, 0.12% hits. Potency, µM (top dose mostly 57.1 µM), without a hit: at the highest dose activity change, negative = inhibition, actives largely listed as inhibitors. purified 12-hLO, xylenol orange hydroperoxide absorbance. P18054; active means well fitted inhibition curve with a large enough effect; inconclusive means small, poorly fitted or top-dose-only effect; further: potency means the concentration at half of the fitted maximal effect; nearly all actives have a fitted effect of over 55% in size
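Hydroperoxide output read as Fe(III)-xylenol orange absorbance, 573-to-405 nm ratio, after 30 min reaction with 40 uM arachidonic acid. Enzyme: 150 nM purified human 12hLO, 15 min compound preincubation; 25 mM Hepes pH 7.0, room temperature.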
PNC assembly inh = inhibitors of perinucleolar compartment assembly. PC3M PTB-GFP, PNC prevalence imaging, 16 h; hits give low values. activity change (PNC), negative = inhibition, % at 10 µM. 140,000 compounds, 3.1% hits. AID 2417;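 active means readout at or below -70, meaning at least 70% loss of cells showing the perinucleolar compartment, a nuclear body marking cancer cells; inconclusive means readout between -30 and a set limit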;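 further: plate controls were DMSO wells for no effect and camptothecin positive control wells for full effect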
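Read-out is percentage of cells bearing a perinucleolar compartment, from automated 20x imaging of fixed, Hoechst-stained PC3M PTB-GFP cells. Cells were seeded 4 h, then exposed 16 h to compound (23 nl of library stock) in duplicate plates.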
The depositor's hits bear a star; ? = inconclusive; . = no result given; [ ] = another dose, or the depositor's remark. In the library only some 10% were active in any assay of this set; here they are far more common. Unless noted, the call rests on the fitted dose curve; in most records, active means well fitted inhibition curve with a large enough effect (not every such curve was filed as active); inconclusive means small, poorly fitted or top-dose-only effect, or another doubt; inactive means no such curve, though single readings can be large or run the other way. Unless noted, on the % scale 0 is the no-effect control and ±100 the full control effect.

SMILES	Lamin A splicing	HPGD block	ALDH1A1 inh	ALOX12 inhib	PNC assembly inh
Cc1cc(=O)[nH]c(SCC(=O)c2ccccc2)c1C#N	5%	?	18µM*	-10%	?
COc1cc(/C=C/[N+](=O)[O-])ccc1OCc1cccc(C(=O)O)c1	?	.	28µM*	.	.
CC1CCC(C(=O)O)NC1c1cccc(N2CCCC2=O)c1 (stereo unspecified)	.	.	14%[13.5 µM]	.	.
Cc1c(Cl)cccc1NC(=O)CNCc1ccccc1F	0%[46 µM]	.	0%	.	.
COc1ccc(N2CCN(c3oc(-c4ccc(COc5cccc(C)c5)o4)nc3C#N)CC2)cc1	0%[46 µM]	.	.	.	.
N#C/C(=C\c1ccc([N+](=O)[O-])cc1)C(=O)Nc1ccccc1O	-13%	-13%	18µM*	-23%	-21
N#CC1=C(N)OC2=C(C(=O)CCC2)C12CCN(C(=O)OCc1ccccc1)CC2	18%	-24%	?	-10%	24
CCCC/C(C)=N/NC(=O)c1cn(-c2ccccc2)nc1-c1ccccc1	-18%	-27%	0.56µM*	3%	-14
CCC(=O)c1ccc(CCCCCC(=O)O)s1	-1%	-25%	10%	1%	-28
O=C(O)CCc1ccc(-c2ccccc2)o1	-1%	-25%	3.5µM*	-7%	?
FC(F)(F)c1ccccc1-c1cc(NCc2cccs2)ncn1	-14%	.	-5%	.	.
Cc1cc(C)c(C#N)c(OCC(=O)c2ccccc2)n1	3%	22µM*	6.3µM*	-9%	?
Cc1nc(C)c(C(=O)N/N=C/c2c[nH]c3ccccc23)s1	-11%	?	?	-3%	-87*
CCCOC(=O)C1=C(C)NC2=C(C(=O)CCC2)C1c1ccc(N(C)C)cc1 (stereo unspecified)	-2%	-7%	?	-3%	73
Cc1ccccc1N=Nc1c(C)[nH]n(C(N)=S)c1=O	-17%	-24%	20µM*	-2%	-113*
CC(=O)OCC(=O)[C@@]1(O)CCC2C3CC(C)C4=CC(=O)C=CC4(C)C3C(O)CC21C (stereo partly specified)	-3%	-4%	-16%	-3%	.
N#C/C(=N\Nc1ccc(F)cc1)C(=N)N1CCCCC1	-2%	-25%	28µM*	-22%	-3
COc1ccc(C)c(S(=O)(=O)Nc2ccc(OCC(=O)O)cc2)c1	3%	-12%	12%	5%	0
CCc1ccc(-n2c(CSc3nnnn3-c3ccccc3)nc3ccccc3c2=O)cc1	20%	-11%	1.4µM*	-2%	27
CC1=C(c2ccc(C(C)C)cc2)S(=O)(=O)N=C1N1CCC(C(=O)NCc2ccc(C)o2)CC1	-20%[46 µM]	.	.	.	.
CCn1c(SCC(=O)N/N=C/C=C\c2ccco2)nc2ccccc21	-6%	?	10µM*	-4%	-15
O=C(O)c1ccccc1C(=O)Nc1n[nH]c(=S)s1	?	8.9µM*	6.3µM*	?	5
O=C(Nc1ccc2c(c1)nc1n2CCSC1)c1ccccc1	-13%	-7%	22µM*	7%	?
CCOc1ccccc1-n1c(SCC(N)=O)nnc1-c1ccco1	-6%	-14%	25µM*	0%	-20
COc1ccc(-n2ncc(C(=O)N3CCN(Cc4ccccc4)CC3)c2C2CCN(C(=O)OC(C)(C)C)CC2)cc1	1%[46 µM]	.	.	.	.
SMILES	Lamin A splicing	HPGD block	ALDH1A1 inh	ALOX12 inhib	PNC assembly inh
CC(=O)C1=C(C)Nc2ncnn2C1c1ccccc1Cl (stereo unspecified)	1%	.	25µM*	-3%	-23
Cc1ccc2c(c1)N(C(=O)N1CCC(C(=O)NCc3ccccc3C)CC1)CC(C)O2 (stereo unspecified)	4%[46 µM]	.	.	.	.
COc1ccc(C)cc1NC(=O)CN(c1ccccc1F)S(C)(=O)=O	-5%	-2%	-1%	0%	-3
Cc1sc(NC(=O)CSc2nnnn2C2CCCC2)c(C#N)c1C	-7%	.	?	-8%	26
O=C(c1ccc(Cn2cc(Cl)cn2)o1)N1CCN(Cc2ccc3c(c2)OCO3)CC1	?	.	?	-22%	-107*
COc1ccc(NC(=S)NCCSc2ccc(Cl)cc2)c(OC)c1	?	16µM*	20µM*	?	-1
COc1ccccc1C1=NOC(Cn2c(=O)c3c(ncn3C)n(C)c2=O)C1 (stereo unspecified)	-6%	-4%	7%	-1%	?
CCCCCCSC1=C(C#N)C(c2ccc(C)o2)CC(=O)N1 (stereo unspecified)	-21%	32µM*	7.9µM*	-3%	-24

From PubChem
